Experimental data from PubChem BioAssay (EPA / NIEHS).
“And” between values parts separate entries of the source, which are not always exact repeats. Equal entries are not always repeated. Results filed as inconclusive are left out. More than one record can exist for a structure, and the calls need not agree. The source made the active and inactive calls. Rule for the calls, unless noted: active = hit-call score of the fitted dose curve at least 0.9, where 1 is the maximum; inactive = score below 0.9.

Legend:
[1] = read-out: Tissue Factor, F3 (gene 2152); experiment: BSK_LPS_TissueFactor: BioMAP Diversity Plus: LPS Assay for Tissue Factor Biomarker Activity (AID 2283084); conditions: primary human HUVEC with PBMC; actives raise or lower the signal
Method in brief: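 Human umbilical vein endothelial cells co-cultured with peripheral blood mononuclear cells were dosed and stimulated with LPS. Cell-surface CD142 was quantified by ELISA at 24 h. Activity was fitted bidirectionally against DMSO baseline.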

[2] = read-out: Tumor necrosis factor (Homo sapiens) (UniProt P01375); experiment: BSK_LPS_TNFa: BioMAP Diversity Plus: LPS Assay for Tumour Necrosis Factor alpha (TNFa) Biomarker Activity (AID 2283085); conditions: primary human HUVEC with PBMC; actives raise or lower the signal
Method in brief: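 Primary human vascular co-culture of HUVEC and PBMC; TNFa ELISA 24 h after treatment, analysed as increase or decrease relative to DMSO control.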

[3] = read-out: Vascular cell adhesion molecule 1 (VCAM1), VCAM1 (gene 7412); experiment: BSK_LPS_VCAM1: BioMAP Diversity Plus: LPS Assay for Vascular cell adhesion molecule 1 (VCAM1) Biomarker Activity (AID 2283086); conditions: primary human HUVEC with PBMC; actives raise or lower the signal
Method in brief: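 Primary human vascular co-culture (umbilical vein endothelium plus PBMC) stimulated with LPS received chemical; 24 h later VCAM-1 was read by ELISA. Overt cytotoxicity was assessed by sulforhodamine B staining of parallel cultures at the same time point.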

CD40, CD40 (gene 958) = experiment: BSK_SAg_CD40: BioMAP Diversity Plus: SAg Assay for CD40 Biomarker Activity (AID 2283088); conditions: primary human HUVEC with PBMC; actives raise or lower the signal
Method in brief: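 Human umbilical vein endothelial cells co-cultured with PBMC; CD40 levels measured by ELISA with fluorescence read-out 24 h after chemical dosing. Gain or loss of signal fitted bidirectionally against DMSO baseline.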

CD69, CD69 (gene 969) = experiment: BSK_SAg_CD69: BioMAP Diversity Plus: SAg Assay for CD69 Biomarker Activity (AID 2283089); conditions: primary human HUVEC with PBMC; actives raise or lower the signal;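 note: cell surface CD69 protein quantified by ELISA with fluorescence detection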
Method in brief: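 Endothelial/PBMC co-culture; chemical added; 24 h incubation; CD69 ELISA with fluorescence detection; bidirectional fit vs DMSO.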

[4] = read-out: Monocyte Chemoattractant Protein-1 (MCP1), CCL2 (gene 6347); experiment: BSK_SAg_MCP1: BioMAP Diversity Plus: SAg Assay for Monocyte Chemoattractant Protein-1 (MCP1) Biomarker Activity (AID 2283090); conditions: primary human HUVEC with PBMC; actives raise or lower the signal
Method in brief: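 MCP-1 levels in the endothelial–PBMC SAg co-culture were quantified by ELISA at 24 h post-dosing; both increases and decreases versus DMSO scored. Cytotoxicity monitored by SRB total protein in parallel cultures.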

[5] = read-out: E-selectin (Homo sapiens) (UniProt P16581); experiment: BSK_SAg_Eselectin: BioMAP Diversity Plus: SAg Assay for Eselectin Biomarker Activity (AID 2283091); conditions: primary human HUVEC with PBMC; actives raise or lower the signal
Method in brief: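 HUVEC co-cultured with PBMC, compound dosed then read at 24 h; E-selectin measured by ELISA. Activity fitted bidirectionally against DMSO as negative control and baseline.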

[6] = read-out: Monokine induced gamma interferon (MIG), CXCL9 (gene 4283); experiment: BSK_SAg_MIG: BioMAP Diversity Plus: SAg Assay for Monokine induced gamma interferon (MIG) Biomarker Activity (AID 2283092); conditions: primary human HUVEC with PBMC; actives raise or lower the signal
Method in brief: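 Measures CXCL9 protein by ELISA in a human vascular primary-cell co-culture (umbilical vein endothelium with PBMC) 24 h after chemical addition. Activity is scored up or down from the DMSO control.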

[7] = BSK_SAg_PBMCCytotoxicity: PBMC Cytotoxicity Assessment in the BioMAP Diversity Plus: SAg Assay (AID 2283093); conditions: primary human HUVEC with PBMC;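 note: PBMC superantigen activated with SEB plus TSST-1 one hour after compound addition; PBMC viability measured as Alamar Blue reduction fluorescence at 546/580 nm; fitted both ways against DMSO so a hit may be loss or gain of signal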
Method in brief: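 Compound added to 75,000 PBMC/well for 1 h; SEB and TSST-1 then added at 20 ng/mL final each; 90 h incubation; Alamar Blue 6 h; read 546/580 nm ex/em. Activity fitted bidirectionally relative to DMSO baseline.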

[8] = BSK_SAg_Proliferation: Cell Proliferation Assessment in the BioMAP Diversity Plus: SAg Assay (AID 2283095); conditions: primary human HUVEC with PBMC;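 note: relative cell number as total protein by SRB absorbance in sub-confluent culture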
Method in brief: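 Readout is SRB-stained protein (560 nm) in a primary human HUVEC and PBMC co-culture; sub-confluent cultures are read at 96 h. Activity is fitted bidirectionally using DMSO as baseline.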

[9] = BSK_SAg_SRB: Viability Assessment in the BioMAP Diversity Plus: SAg Assay (AID 2283096); conditions: primary human HUVEC with PBMC;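 note: cells read one day after compound addition; hits may be either gain or loss of signal compared with DMSO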
Method in brief: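 Total protein by sulforhodamine B staining, 24 h after dosing, in HUVEC–PBMC co-culture; DMSO-referenced bidirectional fitting.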

[10] = target: bovine Estrogen Receptor (ER), ESR1 (gene 407238) (UniProt P49884); experiment: NVS_NR_bER: NovaScreen (NVS) Nuclear Receptor Binding Assay for bovine Estrogen Receptor (ER) (AID 2283345; active = hit-call score of the fitted dose curve at least 0.9, where 1 is the maximum;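 note: actives lower the bound radioligand count which means they displace the ER ligand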)
Method in brief: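 Scintillation counting of displaced radioligand gave the readout; bovine uterine membrane extract supplied the receptor. Measured 18 h post-dose, normalized to DMSO baseline. Single 25 uM duplicate screen preceded concentration-response follow-up.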

[11] = TOX21_p53_BLA_p2_viability: Viability Assessment in the Tox21 HCT-116 p53 Agonism Beta-lactamase Assay, Phase 2 (AID 2283591; active = hit-call score of the fitted dose curve at least 0.9, where 1 is the maximum;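 note: compound exposure lasted 16 h at 37 °C; actives lower the ATP signal meaning cytotoxicity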)
Method in brief: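 Cytotoxicity readout: CellTiter-Glo ATP luminescence, 30 min at room temperature, after the beta-lactamase read. Cells were HCT116 exposed 16 h at 37C to compounds pin-transferred at 217-fold dilution from DMSO stocks.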

[12] = TOX21_p53_BLA_p3_viability: Viability Assessment in the Tox21 HCT-116 p53 Agonism Beta-lactamase Assay, Phase 3 (AID 2283593; active = hit-call score of the fitted dose curve at least 0.9, where 1 is the maximum;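 note: cells exposed to compound for 16 h before reading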)
Method in brief: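 Cellular ATP was quantified by CellTiter-Glo luminescence, read after 30 min at room temperature. Beforehand, HCT116 cells (4000/well) received compound 5 h post-seeding, 217-fold diluted from DMSO, then incubated 16 h at 37C.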

[13] = TOX21_p53_BLA_p4_viability: Viability Assessment in the Tox21 HCT-116 p53 Agonism Beta-lactamase Assay, Phase 4 (AID 2283597; active = hit-call score of the fitted dose curve at least 0.9, where 1 is the maximum;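 note: hits lower the luminescence signal meaning cytotoxicity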)
Method in brief: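 HCT116 p53-bla cells (4000/well) rested 5 h at 37C, then received compounds in DMSO (217-fold dilution) for 16 h at 37C, 5% CO2. CellTiter-Glo was added after the CCF4-AM read, and luminescence was read after 30 min at room temperature.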

[14] = TOX21_p53_BLA_p5_viability: Viability Assessment in the Tox21 HCT-116 p53 Agonism Beta-lactamase Assay, Phase 5 (AID 2283600; active = hit-call score of the fitted dose curve at least 0.9, where 1 is the maximum)
Method in brief: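 Cells were plated at 4000/well, rested 5 h at 37C, then given compounds in DMSO (217-fold dilution) for 16 h at 37C, 5% CO2. Following the CCF4-AM beta-lactamase read, CellTiter-Glo was added and luminescence was read after 30 min at room temperature.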

[15] = CCTE_Shafer_MEA_acute_spike_number: CCTE's Neural Acute Assay for Total Number of Spikes, Shafer Lab (AID 2284008)
Method in brief: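 Primary rat cortical neurons on 16-electrode MEA wells; on DIV 13 or 15, 40-min baseline then 40-min recording with compound (0.03-40 uM) at 37 C. Spikes detected at 8x rms noise; percent change versus baseline, DMSO as negative control.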

[16] = CCTE_Harrill_HTTr_Viability_MCF7: CCTE's 6-hour Cell Viability Assessment for the High-Throughput Transcriptomics (HTTr) Platform, in MCF-7 cells cultured in DMEM + 10% fetal bovine serum, Harrill Lab (AID 2284010)
Method in brief: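 Viability measured through PI dye exclusion by high-content imaging at 6 h post-dosing.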

[17] = CCTE_Harrill_HTTr_Apoptosis_MCF7: CCTE's 6-hour Apoptosis Assessment for the High-Throughput Transcriptomics (HTTr) Platform, in MCF-7 cells cultured in DMEM + 10% fetal bovine serum, Harrill Lab (AID 2284011)
Method in brief: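 MCF-7 cells in DMEM + 10% fetal bovine serum were exposed to chemicals for 6 hours over an eight-point dilution series. Caspase-3/7 activation was imaged by high content imaging with CellEvent Caspase 3/7 Green; bidirectional fitting used DMSO as baseline.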

Measured: AC50

Tumor necrosis factor (Homo sapiens), sequence (P01375 whole entry, looked up): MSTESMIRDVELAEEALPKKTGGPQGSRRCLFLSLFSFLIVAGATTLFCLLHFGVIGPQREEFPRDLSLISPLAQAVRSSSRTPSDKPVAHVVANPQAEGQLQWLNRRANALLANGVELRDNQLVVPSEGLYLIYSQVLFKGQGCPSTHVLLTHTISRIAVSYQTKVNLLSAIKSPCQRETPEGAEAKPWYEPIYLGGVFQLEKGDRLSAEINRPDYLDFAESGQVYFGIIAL
E-selectin (Homo sapiens), sequence (P16581 whole entry, looked up): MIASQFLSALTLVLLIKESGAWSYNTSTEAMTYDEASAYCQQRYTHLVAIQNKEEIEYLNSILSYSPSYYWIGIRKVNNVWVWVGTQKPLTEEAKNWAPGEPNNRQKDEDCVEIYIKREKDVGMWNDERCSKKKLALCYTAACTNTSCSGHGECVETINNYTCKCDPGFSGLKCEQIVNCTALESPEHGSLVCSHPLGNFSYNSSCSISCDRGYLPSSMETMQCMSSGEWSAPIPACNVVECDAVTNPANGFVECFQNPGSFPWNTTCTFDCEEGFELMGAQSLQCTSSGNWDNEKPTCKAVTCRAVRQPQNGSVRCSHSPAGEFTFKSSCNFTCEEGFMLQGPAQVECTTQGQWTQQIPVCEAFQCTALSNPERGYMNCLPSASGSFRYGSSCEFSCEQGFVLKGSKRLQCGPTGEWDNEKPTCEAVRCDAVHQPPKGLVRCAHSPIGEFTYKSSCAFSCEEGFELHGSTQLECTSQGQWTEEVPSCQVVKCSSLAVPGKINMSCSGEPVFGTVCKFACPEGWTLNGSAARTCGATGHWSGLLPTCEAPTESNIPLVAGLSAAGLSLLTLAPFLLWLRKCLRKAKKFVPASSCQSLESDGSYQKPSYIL
bovine Estrogen Receptor (ER), ESR1 (gene 407238), sequence (P49884 whole entry, looked up): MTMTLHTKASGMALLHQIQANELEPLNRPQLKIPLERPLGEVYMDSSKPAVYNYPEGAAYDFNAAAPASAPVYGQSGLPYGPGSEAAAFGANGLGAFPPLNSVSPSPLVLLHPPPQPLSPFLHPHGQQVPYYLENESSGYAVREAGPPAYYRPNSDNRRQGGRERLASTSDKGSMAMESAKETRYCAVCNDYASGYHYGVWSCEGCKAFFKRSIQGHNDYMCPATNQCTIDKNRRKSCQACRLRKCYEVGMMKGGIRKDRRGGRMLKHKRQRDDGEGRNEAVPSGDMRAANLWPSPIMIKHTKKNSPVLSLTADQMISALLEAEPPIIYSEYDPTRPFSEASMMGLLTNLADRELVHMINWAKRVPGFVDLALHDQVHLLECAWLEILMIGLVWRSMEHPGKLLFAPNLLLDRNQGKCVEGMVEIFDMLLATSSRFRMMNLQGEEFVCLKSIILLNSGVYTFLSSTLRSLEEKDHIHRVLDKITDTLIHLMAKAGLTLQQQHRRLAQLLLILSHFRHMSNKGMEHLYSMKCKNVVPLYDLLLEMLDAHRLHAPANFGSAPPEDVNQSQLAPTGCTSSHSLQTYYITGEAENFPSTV

[Cd+2].[Cl-].[Cl-]
inactive: [1] | [2] | [6] | [9] | [10] | [12] | [13] | [14] | [15] | [16] | [17]
active: [2] 33 µM | [3] 30 µM and 35.9 µM | CD40, CD40 (gene 958) 30.2 µM and 34.7 µM | CD69, CD69 (gene 969) 32.4 µM and 30.4 µM | [4] 33 µM and 34.4 µM | [5] 32.2 µM and 30.2 µM | [7] 20 µM and 30.4 µM | [8] 14 µM and 13.4 µM | [11] 67.9 µM and 68.1 µM | [12] 69.2 µM | [13] 68.6 µM | [14] 76.2 µM
